# HTT aggregate: inhibitors of mutant huntingtin aggregate formation in PC12 cells; PC12 HttQ103-GFP aggregates, Acumen cytometry, 40 h; Potency, µM (doses to about 46.1 µM), inactives show at the top dose activity change, negative = inhibition, usual class: inhibitors; hit rate 1.1% among 220,000; active = well fitted curve in the direction sought with a large enough effect; inconclusive = small, poorly fitted or top-dose-only effect, or another doubt; inactive = no such curve, though single readings can be large; an effect the other way counts as inactive or inconclusive; also: % is scaled to controls: 0 for no effect and ±100 for the full control effect; nearly all actives have a fitted effect of over 60% in size
#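 PC12 cells stably carrying ecdysone-inducible HTT exon 1 Q103–GFP were induced with tebufenozide (100 nM final) and treated with library compounds in titration. GFP aggregates in lysates were counted by laser scanning cytometry.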
# HTT ATP protect: Huntington cell model cytoprotection by ATP luminescence; Potency, µM (top dose mostly 56.4 µM), without a hit: cytoprotection (ATP increase), most hits filed as activators; hit rate 0.14% among 230,000; AID 1471; PC12 HTT-Q103 induced, cytoprotection, ATP luminescence, 40 h; active = well fitted curve in the direction sought with a large enough effect; inconclusive = small, poorly fitted or top-dose-only effect, or another doubt; inactive = no such curve, though single readings can be large; an effect the other way counts as inactive or inconclusive; also: % of control where 0% means no effect; nearly all actives have a fitted effect of over 45% in size
#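 Readout: ATPlite luminescence (ATP level). Model: stable PC12, inducible Htt exon1 Q103-GFP. Inducer: tebufenozide, 100 nM final. Compounds: dose series. No G418 in medium.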
# KDM4E inh: inhibitors of human JMJD2E histone demethylase | B2RXH2 | JMJD2E catalytic domain, FDH-coupled NADH fluorescence (FDH is formaldehyde dehydrogenase) | Potency, µM (highest dose often 57.1 µM), for inactives: at the highest dose activity change, negative = inhibition, usual class: inhibitors | hit rate 1.6% among 230,000;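 also: 0% = wells with enzyme and -100% = buffer wells without enzyme; nearly all actives have a fitted effect of over 50% in size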
# Lamin A splicing: changes lamin A minigene splicing in HeLa cells; Potency, µM (doses to about 46.1 µM), for inactives: at the highest dose ratio change, negative = inhibition, hits mostly inhibitors; HeLa LMNA splicing GFP/RFP minigene ratio, 48 h; AID 1487; hit rate 0.01% among 200,000; active = well fitted inhibition curve with a large enough effect in the signal ratio, with a control signal flat, not every such curve was filed as active; inconclusive = small, poorly fitted or top-dose-only effect, or effect the other way, or a change in a side signal; the % refers to the signal ratio; also: % is scaled to controls: 0 for no effect and ±100 for the full control effect
#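 S3 HeLa stable clones carrying a lamin A-EGFP splicing minigene plus DsRed2 were seeded at 600 cells/well in Opti-MEM with 2% FBS, pin-dosed and incubated 48 h at 37°C. Acumen cytometry (488 nm) gave the GFP/RFP total-intensity ratio.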
# ALDH1A1 inh: inhibitors of human aldehyde dehydrogenase 1A1. Purified ALDH1A1, NADH fluorescence, propionaldehyde substrate. Potency, µM (top dose mostly 75.3 µM), for inactives: at the top dose activity, negative = inhibition, hits mostly inhibitors. hit rate 7.3% among 220,000. AID 1030;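 also: plate controls were no enzyme wells and a reference inhibitor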
# Target sequence (P00352 whole entry, looked up): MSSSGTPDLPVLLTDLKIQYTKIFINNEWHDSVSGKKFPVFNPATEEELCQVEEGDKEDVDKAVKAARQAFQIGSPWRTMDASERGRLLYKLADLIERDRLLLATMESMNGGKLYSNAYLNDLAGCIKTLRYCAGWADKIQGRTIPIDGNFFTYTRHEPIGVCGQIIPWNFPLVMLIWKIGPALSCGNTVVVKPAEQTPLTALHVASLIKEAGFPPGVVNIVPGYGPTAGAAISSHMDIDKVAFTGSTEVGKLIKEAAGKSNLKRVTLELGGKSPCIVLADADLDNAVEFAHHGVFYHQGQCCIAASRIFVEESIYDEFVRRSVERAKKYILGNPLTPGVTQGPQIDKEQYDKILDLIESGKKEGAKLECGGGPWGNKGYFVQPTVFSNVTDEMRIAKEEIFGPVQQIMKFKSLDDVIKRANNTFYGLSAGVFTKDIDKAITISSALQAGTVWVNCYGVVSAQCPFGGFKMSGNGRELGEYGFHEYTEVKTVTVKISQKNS
# HPGD inh: HPGD (human) dehydrogenase inhibition; P15428; purified HPGD, NADH fluorescence kinetic, PGE2 substrate; Potency, µM, inactives show at the highest dose activity change, negative = inhibition, most hits filed as inhibitors; hit rate 4.3% among 150,000; AID 894; also: % is scaled to controls: 0 for no effect and ±100 for the full control effect
# Target sequence (P15428 whole entry, looked up): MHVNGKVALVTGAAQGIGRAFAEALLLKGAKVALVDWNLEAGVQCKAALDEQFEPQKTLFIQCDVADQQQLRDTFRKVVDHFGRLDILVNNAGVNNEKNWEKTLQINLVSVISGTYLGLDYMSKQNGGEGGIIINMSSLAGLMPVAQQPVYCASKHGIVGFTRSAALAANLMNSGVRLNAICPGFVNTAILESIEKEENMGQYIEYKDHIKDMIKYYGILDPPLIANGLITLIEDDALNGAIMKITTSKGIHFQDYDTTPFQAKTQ
#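 NADH formation kinetics: reaction with 30 uM PGE2 and 1 mM NAD+ (final), 20 nM enzyme, Tris-HCl pH 8 with Tween 20, after 15 min compound preincubation at room temperature. Fluorescence change, last versus first of five reads.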
# * = called active by the depositor; ? = inconclusive; . = not tested or not shown; ! = not active in a repeat; [ ] = remark or other dose. Compounds with a hit are over-represented: about 9.2% of the library has one in this group of screens. Unless noted, calls follow the shape of the dose curve; as a rule, active = well fitted inhibition curve with a large enough effect (not every such curve was filed as active); inconclusive = small, poorly fitted or top-dose-only effect, or another doubt; inactive = no such curve, though single readings can be large or run the other way. Potency is read from the fitted curve at half-maximal effect.
SMILES,HTT aggregate,HTT ATP protect,KDM4E inh,Lamin A splicing,ALDH1A1 inh,HPGD inh
CC(C)(C)c1ccc(C(=O)Nc2ccccc2C(=O)OCc2cc(=O)n3ccsc3n2)cc1,.,.,.,-4%[46 µM],.,.
CC(=O)NCC1COc2ccccc2O1 (stereo unspecified),2%[9.22 µM],-5%[10 µM],5%,.,.,.
Cc1ccc(/C=N/n2c(C3CCCCC3)n[nH]c2=S)s1,1%,12%[10 µM],3%,-9%,-3%,11µM*
O=C(NCc1ccco1)c1cc2nc(C3CC3)cc(C(F)(F)F)n2n1,-2%,-8%,-5%,?,?,18µM*
CN(C)C(=O)c1ccc(-c2ccc3ncnc(N(C)C)c3c2)cc1,.,-15%,.,?,8%,.
CC1CCN(c2c(NCc3ccc(C(=O)N4c5ccccc5CC4C)cc3)c(=O)c2=O)CC1 (stereo unspecified),-26%,2%,-6%,?,-11%,13µM*
CSc1ncccc1C(=O)NCCc1ccc(Cl)cc1,2%,-72%,2%,2%[46 µM],6%,.
[O-]/C(=C(\C(=S)NCc1ccccc1)[n+]1ccccc1)c1ccc(Cl)s1,4%,-19%,7%,.,18µM*,.
COc1ccc(C(C#N)N2CCC(c3ccccc3)=N2)cc1OC (stereo unspecified),40%[9.22 µM],26%[10 µM],-11%,?,2.2µM*,.
COC(=O)N1CCC2(CC1)CCN(c1cccc(-c3ccccc3)c1)CC2,.,-45%,.,.,2%,-25%
CC(C)COc1nc2ccccc2c(=O)n1OCC(=O)O,-3%,4%[10 µM],2%,-6%,-2%,-10%
Cc1ccccc1OCc1nnc(SCC(=O)Nc2ccc3nc(SCC(=O)Nc4ccccc4)sc3c2)n1C,19%,.,5%,?,13µM*,-12%
CNS(=O)(=O)c1ccccc1C(=N)c1ccccc1,.,4%[10 µM],.,.,6%[13.5 µM],-6%
COCC(C)NC(=O)c1cccc(Cl)c1 (stereo unspecified),-8%,-20%[0.074 µM],-1%,10%,1%,?
COc1ccc(Cl)cc1CN1CCOCC1,-7%[9.22 µM],-11%[10 µM],-6%,.,.,.
Cn1cccc1/C=N/NC(=O)c1sc2ccccc2c1Cl,-6%,-8%,-3%,-5%,?,-10%
NS(=O)(=O)c1ccc(Cc2ncc(C(F)(F)F)cc2Cl)s1,-9%,-11%,-3%,-10%,0%,-4%
O=C(O)CC/C=C\CC[C@@H]1[C@@H](N2CCCCC2)[C@@H](O)C[C@@H]1OCc1ccc(-c2ccccc2)cc1,14%,-2%,.,.,.,.
COC(=O)CC1C(C)(C)C(OC(C)=O)C2[C@H](OC(C)=O)[C@]34O[C@]2(O)[C@]1(C)C3CC[C@]1(C)C4=CC(=O)OC1c1ccoc1 (stereo partly specified),.,-31%,-7%,.,10%,-17%
Cc1ccc(Oc2nc3c(c(=O)n(C)c(=O)n3C)n2C)cc1C,?,-37%,15%,?,-13%,.
CCc1ccc(CN2CCc3nc(Nc4ccccc4)ncc3C2)cc1,.,.,.,-10%[46 µM],.,.
COc1cccc(C2=CC(c3ccccc3F)n3ncc(C(=O)Nc4ccc(F)cc4)c3N2)c1 (stereo unspecified),.,.,.,-17%[46 µM],.,.
COc1ccc(C(=O)N2CCCC2)cc1,2%,-12%,4%,7%,-14%,6.3µM*
O=C(Nc1cccc(Cl)c1)Nc1csc([N+](=O)[O-])c1,-12%[9.22 µM],18%[10 µM],2%,.,.,.
CC(C)CCSc1nc(N)c(C#N)cc1C#N,22µM*,-28%[10 µM],?,?,?,-23%
SMILES,HTT aggregate,HTT ATP protect,KDM4E inh,Lamin A splicing,ALDH1A1 inh,HPGD inh
CC(CC(O)C1OC1(C)C)C1CCC2(C)C3=CCC4C(C)(C)C(=O)CCC4(C)C3CC[C@@]12C (stereo partly specified),.,-171%,-1%,.,-10%,-4%
O=C(Nc1nc(-c2ccc(F)cc2)cs1)c1cnccn1,10µM*,1%[10 µM],6%,-3%,6%,-2%
CN=C(NC)SC1CC(=O)N(c2ccccc2)C1=O (stereo unspecified),-5%,-7%,7%,4%,10%,4%
O=c1c2ccccc2nc2n1C(CSCc1ccc(Cl)cc1)CS2 (stereo unspecified),11µM*,-2%[10 µM],9%,?,?,-12%
Cc1ccc(CNC(=O)c2ccc3c(=O)[nH]c4c(C(=O)NCC5CCCO5)sc(=S)n4c3c2)cc1 (stereo unspecified),5%,-18%,-4%,.,?,.
O=C(/C=C/c1ccc(Br)o1)NC(c1ccccc1)c1ccccc1,?,-2%[10 µM],-22%,?,22µM*,8%
COCCn1nnnc1C(C(C)C)N1CCSCC1 (stereo unspecified),-17%[9.22 µM],-12%[10 µM],-5%,.,-3%,.
O=C(O)CC1S/C(=N\N=C2CCCCCCC2)N(c2ccccc2)C1=O (stereo unspecified),23%,-1%,13%,?,9%,.
Cc1nn(CC(=O)N/N=C/c2cccs2)c(C)c1[N+](=O)[O-],-6%[9.22 µM],-14%[10 µM],-1%,.,.,.
C=C1C(=O)OC2C[C@@]3(C)CCCC(=C)[C@@H]3CC12 (stereo partly specified),.,1%[1.9 µM],8%,.,-7%,-4%
Nn1c(-c2cccc(Br)c2)n[nH]c1=S,-25%,8%,?,1%,22µM*,-28%
COc1ccc(Cl)cc1-c1n[nH]c(=S)n1C,8%[1.84 µM],-22%,3%,-5%,-9%,-21%
CCCCNC(=O)/C(C#N)=C/c1ccc2c(c1)OCCO2,2%,?,-3%,-10%,6.3µM*,?
COc1ccc(CCn2c(Br)nc3c2c(=O)[nH]c(=O)n3C)cc1,1%,-12%,5%,8%,6%,13µM*
O=C(COS(=O)c1ccccc1)Nc1cc(Cl)ccc1N1CCOCC1 (stereo unspecified),11%[9.22 µM],-15%,?,.,1.3µM*,.
O=C(COC(=O)c1ccc(O)cc1)Nc1ccc(Cl)cc1,3%[9.22 µM],-24%,0%,.,8.9µM*,.
CCCN1C(=O)c2cc(C(=O)Nc3ccc(OC)cc3OC)ccc2C1Nc1ccc(OC)cc1OC (stereo unspecified),2%,-46%,-21%,.,25µM*,.
Cc1cc(C)c2c(CN3CCN(Cc4ccc5c(c4)OCO5)CC3)cc(=O)oc2c1,-1%,-9%[0.074 µM],0%,?,13µM*,-28%
COc1ccc(OC)c(-n2c(=O)c3ccccc3c3ccccc3c2=O)c1,29%,25%[10 µM],3%,?,-8%,-6%
CCN(CC)S(=O)(=O)c1cc(NC(=O)COC(=O)c2ccc(NC(=O)CC#N)cc2)ccc1C,-9%,-6%,4µM*,22%[46 µM],5%,.
O=C(CCSc1ccccc1)Nc1nc2c(s1)COc1ccccc1-2,-1%,5%[10 µM],?,20%,14µM*,-26%
CCCn1c(SCC(=O)Nc2ccccc2-c2ccccc2)nnc1-c1ccoc1C,-2%,-13%[10 µM],2%,?,32µM*,-2%
CCOc1ccc(/C=N/OCC(=O)NCc2ccco2)cc1,-1%,-25%,-3%,-2%[9.22 µM],-8%,.
COc1ccc(C(=O)N2CCN(C3CCC(c4ccccc4)CC3)CC2)cc1OC (stereo unspecified),-13%,-2%[10 µM],?,-12%,?,-3%
CC(C)CN1C=C2C(=O)C(C)(OC(=O)C3CCCC3)C(=O)C=C2C=C1c1ccsc1 (stereo unspecified),20%[9.22 µM],-2%[10 µM],32µM*!,-10%[9.22 µM],7%[13.5 µM],2%
O=C(c1cccc(F)c1)N1CCN(c2ccc([N+](=O)[O-])c(N3CCOCC3)c2)CC1,0%,25%[10 µM],0%,2%,7.9µM*,-10%

# Source: PubChem (National Center for Advancing Translational Sciences (NCATS))
